PLC-beta3 inh: PLC-beta3 (human) inhibition, primary screen | Purified PLC-beta3, fluorogenic substrate, fluorescence | inhibition, % at 12.2 µM | 370,000 tested, 0.18% active; in the data active means inhibition above about 11%
ADAM17 inh: ADAM17 inhibition, QFRET primary screen. P78536. recombinant ADAM17, EDANS/DABCYL FRET peptide cleavage. inhibition, % at 6.95 µM. 370,000 tested, 0.83% active. AID 720648;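 active means inhibition above the mean of compounds lying between control limits plus 3 SD, set per campaign, cut at about 8.5% in these data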
ADAM10 inh: ADAM10 inhibition, QFRET primary screen. O14672. recombinant ADAM10, EDANS/DABCYL FRET peptide cleavage, 3 h. inhibition, % at 7 µM. 370,000 tested, 0.62% active. AID 720582;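 active means inhibition above a per-campaign cutoff equal to the mean of compounds falling between control-based bounds plus 3 SD, cut at about 20% in these data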
Target sequence (O14672 214-748 limits assumed): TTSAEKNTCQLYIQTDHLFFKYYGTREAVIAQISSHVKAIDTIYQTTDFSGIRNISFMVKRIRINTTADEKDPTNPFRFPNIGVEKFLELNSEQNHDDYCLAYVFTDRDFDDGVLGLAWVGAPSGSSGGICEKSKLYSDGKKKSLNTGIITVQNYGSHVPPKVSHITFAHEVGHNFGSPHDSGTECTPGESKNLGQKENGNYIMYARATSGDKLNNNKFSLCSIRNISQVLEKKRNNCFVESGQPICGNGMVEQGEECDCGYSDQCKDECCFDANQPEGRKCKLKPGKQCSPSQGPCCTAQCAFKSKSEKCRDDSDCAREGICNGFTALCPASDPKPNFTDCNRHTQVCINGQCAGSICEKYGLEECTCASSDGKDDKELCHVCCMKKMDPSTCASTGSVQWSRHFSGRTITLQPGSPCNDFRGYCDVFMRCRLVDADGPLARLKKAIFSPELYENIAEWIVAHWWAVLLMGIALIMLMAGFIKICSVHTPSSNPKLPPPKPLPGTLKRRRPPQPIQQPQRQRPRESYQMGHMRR
HGIII-sPLA2 inh: Blocks human group III sPLA2 activity; Q9NZ20; QFRET BODIPY PC-A2 liposome hydrolysis, fluorescence; inhibition, % at 12.2 µM; 370,000 tested, 0.56% active; AID 743126;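 active means inhibition above mean plus 3 SD of compounds lying within the high and low control bounds, cut at about 19% in these data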
PLCg1 inh: inhibitors of human phospholipase C gamma1; inhibition, % at 12.2 µM; 370,000 tested, 0.84% active; purified PLC-gamma1, fluorogenic substrate, fluorescence; P19174; in the data active means inhibition above about 9.5%
proKLK7 act: activators of human kallikrein-7 zymogen | P49862 | purified proKLK7, EDANS-DABCYL substrate fluorescence; 100% is mature enzyme control, 0% vehicle | activation, % at 7 µM | 370,000 tested, 0.9% active | AID 652039;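 active means activation above the mean of all tested compounds plus 3 SD, computed per campaign excluding outliers beyond control limits, cut at about 13% in these data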
hGIII sPLA2 conf: human GIII-sPLA2 inhibition, confirmation. shares compounds with HGIII-sPLA2 inh. recombinant hGIII-sPLA2, BODIPY PC-A2 QFRET fluorescence. inhibition, % at 12.2 µM. 2,000 tested, 34% active;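 active means mean inhibition across triplicates above the hit cutoff set in the earlier primary screen, cut at about 19% in these data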
BODIPY interf: counter-screen for HGIII-sPLA2 inhibitors: 535nm fluorescence interference; BODIPY FL product fluorescence interference, QFRET; inhibition, % at 12.2 µM; shares compounds with HGIII-sPLA2 inh; 2,000 tested, 8.5% active;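 active means average inhibition above the solvent-only control mean plus 3 SD, cut at about 6% in these data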
535nm interf DR: interferes with 535nm fluorescence in dose response counter-screen | shares compounds with HGIII-sPLA2 inh | BODIPY FL product fluorescence interference, cell-free | IC50, µM | 240 tested, under 10 active;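 active means IC50 at or below 10 µM; inactive means IC50 above 10 µM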
A number is an active result; n = inactive; x = not tested or not shown. Compounds with a hit are over-represented: about 3.4% of the library has one in this group of screens.

SMILES	PLC-beta3 inh	ADAM17 inh	ADAM10 inh	HGIII-sPLA2 inh	PLCg1 inh	proKLK7 act	hGIII sPLA2 conf	BODIPY interf	others
COC(=O)CCSCC(=O)N1N=C(c2ccc(OC)cc2)CC1c1cccc(OC)c1OC (centres undefined)	n	n	n	n	n	n	x	x
CNC(=S)NNC(=O)Cc1ccc(O)cc1	n	n	n	26	n	n	n	n
Oc1ccc(/C=C/c2ccccc2F)c2cccnc12	n	n	n	27.5	n	x	n	9.6
C/C(=N\NC(=O)c1nnn(-c2nonc2N)c1-c1ccccc1)c1ccccc1O	n	n	n	26	n	n	30	n	535nm interf DR=n
S=c1[nH]nc(-c2ccc3c(c2)OCO3)n1-c1ccccc1	n	n	n	25	n	n	23	n
COCCNC(=O)/C(C#N)=C/c1c(N2CC(C)OC(C)C2)nc2ccccn2c1=O (centres undefined)	n	n	n	21	n	n	n	n
Cc1cc(C)cc(C(=O)N(C)C2CCCN(Cc3ccccc3F)C2)c1 (centres undefined)	n	n	n	n	n	n	x	x
C/C(=N\NC(=S)NC(C)C)c1cccc([N+](=O)[O-])c1	n	n	n	20	n	n	22	n
CCOC(=O)N1CCN(C(=O)CN(c2cccc(OC)c2)S(C)(=O)=O)CC1	n	n	n	n	n	n	x	x
O=C(Nc1ccc2nc(-c3cccnc3)[nH]c2c1)C1CCCCC1	n	n	n	n	n	n	x	x
CC(NC(=O)/C(C#N)=C/c1ccco1)c1ccccc1 (centres undefined)	n	n	n	20	n	n	n	n
CCN(CC)CC(=O)Nc1cc(N(C)C)nc2ccccc12	n	n	n	20	n	n	n	n
O=S(=O)(NNc1nccc(C(F)(F)F)n1)c1cccc(Cl)c1Cl	n	n	n	58	n	n	84	88
Cc1c(C(C)(C)O)[nH]c2ccc(C(F)(F)F)cc12	n	n	n	n	n	n	x	x
COc1ccc(Cn2ccc3ccc(-c4ccc5ccn(Cc6ccccc6F)c5c4)cc32)cc1	n	n	n	19.8	n	n	n	n
COc1ccccc1Cn1[nH]nnc1=S	n	n	n	22.3	n	n	n	n
Cc1cc(NC(=O)CSc2nc3ccccc3c(=O)n2Cc2ccccc2)no1	n	n	n	n	n	n	x	x
CS(=O)(=O)N(Cc1ccccc1Cl)c1ccc(C(=O)N2CCCC2)cc1	n	n	n	n	n	n	x	x
CC(CCl)n1c(=O)c2ccccc2n1C(=O)c1ccccc1 (centres undefined)	n	n	n	24.3	n	n	n	n
Cc1cccc(-n2c(-c3ccoc3C)n[nH]c2=S)c1	n	n	n	20	n	n	36	n	535nm interf DR=n
COc1ccc(CCNS(=O)(=O)CCNC(=O)c2ccc3c(c2)OCO3)cc1	n	n	n	n	n	n	x	x
COC(=O)c1ccc(N/C(=N/S(=O)(=O)c2ccccc2)c2ccccc2)cc1	n	n	n	n	n	n	x	x
COc1ccccc1CN1CCSCC1	n	n	n	n	n	n	x	x
CCC1(CC)Cc2ccccc2C(CC(=O)N2CCOCC2)=N1	n	n	n	19.6	n	n	n	n
O=C(NNC(=S)Nc1ccc(Cl)c(Cl)c1)c1cccc([N+](=O)[O-])c1	n	n	n	n	n	n	x	x
SMILES	PLC-beta3 inh	ADAM17 inh	ADAM10 inh	HGIII-sPLA2 inh	PLCg1 inh	proKLK7 act	hGIII sPLA2 conf	BODIPY interf	others
CC(C)CC(=O)NC(=S)NNC(=O)c1ccc(NC(=O)C2CCCCC2)cc1	n	n	n	20.9	n	n	37.1	n	535nm interf DR=n
Cc1cccc(-n2cnc(C(=O)NNC(=S)Nc3ccc(Cl)cc3)c2)n1	n	n	n	34	n	n	59	7.9
CCOc1ccc(OCC(=O)OCC(=O)Nc2ccccc2C#N)cc1	n	n	n	n	n	n	x	x
COC(=O)[C@]12C[C@H](CC(=O)NCc3cccs3)C(=O)N(Cc3ccccc3)C1=C[C@H](C1CCCC1)O[C@@H]2C	n	n	n	n	n	n	x	x
O=C(NNC(=S)NC1CCCCC1)c1ccccc1Br	n	n	n	21	n	n	29	n	535nm interf DR=n
Cc1nc2ccc(NC(=O)c3ccc([N+](=O)[O-])cc3)cc2[nH]1	n	n	n	n	n	n	x	x
CCN(CC(=O)Nc1ccccc1C(F)(F)F)C(=O)c1cccc(N2C(=O)CCC2=O)c1	n	n	n	n	n	n	x	x
CN(Cc1ccn[nH]1)C(=O)C1CCC(=O)N(Cc2cccc(C(F)(F)F)c2)C1 (centres undefined)	n	n	n	n	n	n	x	x
Cn1cccc1CC(=O)NNC(=S)NC(=O)c1ccc(F)cc1	n	n	n	n	n	n	x	x
O=C(NC(=S)Nc1ccccc1N1CCCCC1)c1ccc(-c2cccc([N+](=O)[O-])c2)o1	n	n	n	n	n	n	x	x
O=C(NNC(=S)Nc1ccccc1Cl)c1ccccc1Br	n	n	n	22	n	n	26	n
CCN(CC)c1ccc(/C=N/NC(=S)NCc2ccccc2)c(O)c1	n	n	n	35.6	n	n	25.4	10.9
COc1cc(OC)cc(C(=O)N2CCCc3ccccc32)c1	n	n	n	20	n	n	n	n
O=[N+]([O-])c1ccccc1C1Nc2cccc3cccc(c23)N1	n	n	n	n	n	n	x	x
COc1ccc(Cl)cc1C(=O)NNC(=O)c1cccc(S(=O)(=O)N(C)C)c1	n	n	n	22.1	n	n	n	n
O=C(CNC(=O)c1ccc(Br)o1)NC1CCCCCC1	n	n	n	n	n	n	x	x
NS(=O)(=O)c1ccc(NC(=S)NC2CCCCCC2)cc1	n	n	n	n	n	n	x	x
N#CCCN1CCCc2cc(N=Nc3ccc(C(F)(F)F)cc3)ccc21	n	n	n	23	n	n	24	8.4
O=Cc1nc(Nc2cc(F)cc(F)c2)nc(NC2CCCC2)n1	n	n	n	28.5	n	x	22.6	n
CCOC(=O)[C@H]1[C@H]2COc3cc(OC)ccc3[C@@H]2N2C(=O)c3ccc(C)cc3NC(=O)[C@@]12C	n	n	n	25.3	n	n	n	n
Cc1nn2c(-c3ccccc3)ccnc2c1-c1ccccc1	n	n	n	n	n	n	x	x
CCC1Cc2[nH]c(=S)[nH]c(=O)c2C(c2ccc(Cl)cc2)O1 (centres undefined)	n	n	n	21.5	n	n	n	n
CC(=O)N(c1ccccc1)c1nnc(-c2cnc(C)cn2)s1	n	n	n	n	n	n	x	x
Cc1cc(N(C)C)ccc1N=Nc1ccc(N)cc1	n	n	n	26.1	n	n	38.2	17.6
COc1ccc(CN2C(=O)N3Cc4ccccc4C3CS2(=O)=O)cc1 (centres undefined)	n	n	n	n	n	n	x	x
COc1cc(NC(=NS(=O)(=O)c2ccccc2)c2ccccc2)ncn1	n	n	n	n	n	n	x	x

Bioassay records deposited in PubChem BioAssay by The Scripps Research Institute Molecular Screening Center.
